# In all, about 310,000 compounds went through this assay and about 14,000 (4.5%) showed an effect of 50% or more. The effect is printed as a negative number. The list comes from a sample in which strong results are over-represented; it also holds similar structures and randomly drawn compounds.
# Target: human ether-à-go-go-related gene (hERG) potassium channel (human, UniProt Q12809)
# Assay: primary screen, population patch clamp on CHO cells stably expressing hERG; higher = less effect of the substance
# 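Note: peak tail current of the secondary pulse compared with the same well before compound.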
# Sequence of human ether-à-go-go-related gene (hERG) potassium channel (Q12809 whole entry, looked up): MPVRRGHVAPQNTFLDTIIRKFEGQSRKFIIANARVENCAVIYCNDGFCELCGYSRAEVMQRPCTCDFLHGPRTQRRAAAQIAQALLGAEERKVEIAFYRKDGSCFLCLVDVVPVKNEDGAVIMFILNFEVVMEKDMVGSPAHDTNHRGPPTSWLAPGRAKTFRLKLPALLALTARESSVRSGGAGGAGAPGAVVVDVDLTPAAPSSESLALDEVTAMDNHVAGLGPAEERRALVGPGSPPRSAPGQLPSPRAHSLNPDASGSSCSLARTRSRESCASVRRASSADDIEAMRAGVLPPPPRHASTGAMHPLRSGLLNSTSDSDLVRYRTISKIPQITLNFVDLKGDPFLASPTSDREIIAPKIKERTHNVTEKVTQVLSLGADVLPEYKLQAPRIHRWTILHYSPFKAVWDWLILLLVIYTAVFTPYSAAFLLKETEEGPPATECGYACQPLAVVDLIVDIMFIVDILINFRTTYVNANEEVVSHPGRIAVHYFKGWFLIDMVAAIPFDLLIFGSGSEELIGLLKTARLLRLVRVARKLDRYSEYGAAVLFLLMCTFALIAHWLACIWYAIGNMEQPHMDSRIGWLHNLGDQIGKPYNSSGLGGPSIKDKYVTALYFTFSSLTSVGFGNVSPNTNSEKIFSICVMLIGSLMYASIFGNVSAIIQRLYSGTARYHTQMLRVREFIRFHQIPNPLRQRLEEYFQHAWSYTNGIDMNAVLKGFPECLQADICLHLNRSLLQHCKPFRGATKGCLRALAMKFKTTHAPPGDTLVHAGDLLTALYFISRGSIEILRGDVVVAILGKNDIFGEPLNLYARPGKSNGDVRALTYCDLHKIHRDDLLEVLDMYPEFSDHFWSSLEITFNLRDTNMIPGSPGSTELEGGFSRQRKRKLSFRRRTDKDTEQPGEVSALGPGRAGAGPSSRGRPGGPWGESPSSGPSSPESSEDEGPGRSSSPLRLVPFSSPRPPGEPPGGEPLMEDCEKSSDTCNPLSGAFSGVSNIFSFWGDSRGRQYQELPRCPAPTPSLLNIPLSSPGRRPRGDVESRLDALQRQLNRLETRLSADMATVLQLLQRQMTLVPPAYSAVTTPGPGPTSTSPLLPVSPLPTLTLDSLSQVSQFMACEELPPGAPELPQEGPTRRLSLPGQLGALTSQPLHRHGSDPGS
row,SMILES,"hERG current change (%, negative = inhibition) at 10uM [%]"
1,O=C(COc1ccccc1)Nc1cc2c3c(c1)CC(=O)N3CCC2,-36
2,O=C(O)C(=O)O.c1ccc(COc2ccc(OCCCN3CCCC3)cc2)cc1,-73.8
3,Cn1c(SCC(=O)Nc2cccc(F)c2)nnc1-c1cccnc1,-33.1
4,COc1ccc(F)cc1CN1CCN(c2ncnc3scc(-c4ccccc4)c23)CC1,-41.6
5,COc1ccccc1NC(=O)c1nnn(Cc2ccccc2)c1NC(=O)C(F)(F)F,-53
6,Cc1cc(Cl)c(OCCOCCN2CCCC(C)C2)c(Br)c1.O=C(O)C(=O)O (stereo not shown),-61.8
7,O=C(NCCc1nc2ccccc2[nH]1)/C(=C/c1ccco1)NC(=O)c1ccccc1Br,-64.9
8,O=C(CNC(=O)c1ccc(-c2ccccc2)cc1)Nc1ccc(S(=O)(=O)Nc2ncccn2)cc1,4.04
9,CCNC(=O)NS(=O)(=O)c1cnccc1Nc1cccc(Cl)c1,25.1
10,NC(=O)c1ccc[n+]([C@H]2O[C@@H](COP(=O)([O-])OP(=O)(O)OC[C@H]3O[C@@H](n4cnc5c(N)ncnc54)[C@H](O)[C@@H]3O)[C@H](O)[C@@H]2O)c1,12.1
11,COc1ccc(CCN2C(=O)C3C4CC(C5C(C(=O)NN)=NOC45)C3C2=O)cc1OC (stereo not shown),7.3
12,COc1ccc(CN2CCN(Cc3ccon3)CC2CCO)c(C)c1C (stereo not shown),-37.3
13,COc1ccccc1N(C(=O)c1ccco1)C(C(=O)NC1CCCC1)c1cccnc1 (stereo not shown),-0.441
14,O=C1C=C(c2cccc(CO)c2)C[C@@H](c2ccc(F)cc2)C1,-45.3
15,CCN(CC)CCNc1nc2c(c(=O)[nH]c(=O)n2C)n1CC(O)COc1ccc(Cl)cc1Cl (stereo not shown),-70.2
16,CCCN(CC(=O)Nc1ccc(F)c(F)c1F)C(=O)c1cc([N+](=O)[O-])ccc1N1CCOCC1,-67.1
17,CCN(CC(=O)Nc1ccc(OC)cc1)C(=O)c1ccc2c(=O)n3c(nc2c1)CCC3,9.77
18,COc1ccc(/C=C/C(=O)NC(=S)NN2CCCCC2c2cccnc2)cc1OC (stereo not shown),3.25
19,O=C(NC1CCN(Cc2ccccc2)CC1)C1CCCN(S(=O)(=O)c2cccc3nonc23)C1 (stereo not shown),-55.9
20,Cc1ccc(C(=O)NCCN2C3=NC[C@@H](Cc4ccccc4)N3C[C@H]2Cc2ccc(O)cc2)cc1Br,-71.1
21,CCCN1CNC(=S)N(Cc2ccccc2)C1,12.2
22,Cc1ccc(-n2cccn2)c(CN2CCCC(CNC(=O)c3ccc(F)cc3)C2)c1 (stereo not shown),-75.5
23,Cc1ccc(NC(=O)CSc2nc(=O)n(CCCN3CCOCC3)c3c2CCCC3)cc1F,-50.2
24,CC(=O)C1=C(O)C(=O)N(c2cccc(Br)c2)C1c1ccccc1Cl (stereo not shown),-4.7

row,SMILES,"hERG current change (%, negative = inhibition) at 10uM [%]"
1,Cc1cc(C)nc(NC(=O)CSc2ccccn2)n1,1.08
2,Cc1ccccc1NN1C(=O)C=CC1=O,-8.26
3,c1ccc(-n2cc(CN3CCCC(CN4CCCC4)C3)c(-c3ccc4c(c3)OCO4)n2)cc1 (stereo not shown),-29.2
4,CN(Cc1ccccc1)C(=S)Nc1ccc(OC(F)F)cc1,-21.2
5,Cc1nnc(SCC(=O)Nc2ccc3c(c2)OCCO3)s1,16.9
6,CN1CCN(C(=O)/C(=C/c2ccco2)NC(=O)c2ccccc2)CC1,-67.6
7,CC[N+](C)(CC)CC(O)COCC1COc2ccccc2O1.[I-] (stereo not shown),1.73
8,CCC(C)CCN1C(N(C)C)=NC[C@@H]1Cc1ccccc1 (stereo partly shown),-22.5
9,Cc1ccccc1N1CCN(CCCN2C(=O)C3CCCCN3C2=O)CC1 (stereo not shown),-9.54
10,CC(C)O.COc1cc(/C=N/NC(=O)c2ccc(O)cc2)ccc1Oc1ccc([N+](=O)[O-])cn1,-32
11,Cn1c(=O)c2c(nc(NCc3ccco3)n2CC(O)COc2ccccc2)n(C)c1=O (stereo not shown),-25.9
12,CCOC(=O)c1cnc2ccc(OCC)cc2c1N1CCN(C)CC1.Cl,-47.8
13,COc1ccc(OC)c(NS(=O)(=O)c2ccc(-c3coc(C)n3)cc2)c1,0.503
14,CCOC(=O)c1ccc(NC(=O)c2cccc3c2C(=O)N(CC2CCCO2)C3)cc1 (stereo not shown),-2.27
15,O=P1(Nc2cccnc2)COc2ccccc2OC1,30.6
16,COc1ccc(/C=N/Nc2cc(C)nc3c(C)cccc23)cc1,-57.5
17,O=C(CN1C(=O)NC2(CCCCCC2)C1=O)N1CCC(Cc2ccccc2)CC1,-24.4
18,CC1CCN(S(=O)(=O)c2ccc3c(c2)N(CC(=O)NCCCN2CC(C)CC(C)C2)C(=O)CS3)CC1 (stereo not shown),-66.2
19,CN(C)c1ccc(S(=O)(=O)N2CCCCC2)cc1NC(=O)CN1C(=O)NC2(CCCC2)C1=O,8.25
20,O=C(CN1C(=O)/C(=C/c2c(F)cccc2Cl)Oc2ccccc21)NCc1ccco1,10.9
21,CC(O)c1nc2ccccc2n1Cc1ccccc1 (stereo not shown),3.15
22,O=C1C=C(NCc2ccc(Cl)cc2)CC(c2ccco2)C1 (stereo not shown),-82.2
23,NC(=O)c1cc[n+](CC2=C(C(=O)[O-])N3C(=O)[C@@H](NC(=O)C(c4ccccc4)S(=O)(=O)[O-])[C@H]3SC2)cc1.[Na+] (stereo partly shown),20.3
24,Cc1ccc2c(CC(=O)OCc3nc(N)nc(Nc4ccccc4C)n3)coc2c1,5.79

row,SMILES,"hERG current change (%, negative = inhibition) at 10uM [%]"
1,CCOC(=O)CC1=NN(c2ccccc2)C(=O)/C1=C\c1ccc(N(C)C)cc1,24.6
2,Clc1nc(CN2CCCCC2)nc2sc3c(c12)CCCC3,-23.1
3,CCc1noc(C)c1C(=O)N1CCCC(CCC(=O)NCc2cccc(OC)c2)C1 (stereo not shown),20.2
4,Cc1cc(C(C)(C)C)oc1C(=O)OCC(=O)NC1CCCCC1,0.649
5,CCc1noc(C)c1C(=O)Nc1nnc(C(CC)CC)s1,-16.9
6,CCCN(CC(=O)Nc1ccc(Cl)cc1Cl)C(=O)/C=C/c1cccc([N+](=O)[O-])c1,-15.6
7,N#CC1=C(N)OC2=C(C(=O)CCC2)[C@]12C(=O)N(CC(N)=O)c1ccccc12,4.73
8,CN(C)c1ccc(-c2nnc(SCC3CCCO3)n2C)cc1 (stereo not shown),5.24
9,COc1ccc(F)c(CN2CCC(n3nccc3NC(=O)C3CCOC3)CC2)c1 (stereo not shown),5.47
10,COc1ccc(C(=O)Nc2ccnn2C2CCN(Cc3ccncc3)CC2)cc1,-8.86
11,CN(C)c1ccnc2sc3c(=O)n(-c4ccccc4)cnc3c12,-17.9
12,COc1ccc(C(=O)NC(=S)Nc2ccc(S(=O)(=O)Nc3cc(OC)ncn3)cc2)cc1,15.4
13,C=CCOC(=O)C1=C[C@@H](c2cn(C(C)=O)c3ccccc23)C[C@@H](OCc2ccc(CO)cc2)O1,-93.5
14,O=C(CCCN1C(=O)/C(=C\c2ccccc2)SC1=S)Nc1ccc(O)cc1C(=O)O,18.1
15,CCc1cc(=O)oc2cc(C)cc(OC(C)C(=O)NCCCn3ccnc3)c12 (stereo not shown),-30.9
16,CN(C)CCCN(C(=O)c1ccc(S(=O)(=O)N2CCCC2)cc1)c1nc2c(F)cc(F)cc2s1.Cl,-44.3
17,Cc1cccc(-n2ccnc2CN2CCN(C(C)C)C(CCO)C2)c1 (stereo not shown),-12.3
18,CC(=O)c1ccccc1NC(=O)C1CCCN(C(=O)c2ccc(Cl)cc2)C1 (stereo not shown),-25.6
19,Cc1cc(C)cc(OCC(=O)Nc2cc(C)on2)c1,15.9
20,Cc1ccc(NC(=O)CSc2nc3ccccc3c(=O)n2CCCN2CCCCC2)cc1Cl,-73.7
21,COc1ccc(NC(=O)CN(C)C(=O)c2cn(-c3ccccc3)nc2-c2cccnc2)cc1,-24.2
22,O=C(CSc1nc(-c2ccc(F)cc2)cs1)N1CCN(C(=O)c2ccco2)CC1,-57
23,C#CCNC(=O)C1=C[C@@H](c2cn(C(C)=O)c3ccccc23)C[C@@H](OCCCCO)O1,-40.1
24,CCCCN1CC[C@H]2C=CC[C@@H](C(=O)NCc3ccc(OC)cc3)[C@H]2C1=O,2.71

row,SMILES,"hERG current change (%, negative = inhibition) at 10uM [%]"
1,Cc1cc(C)cc(OCC(=O)NC(C)c2ccccc2)c1 (stereo not shown),15.2
2,O=C(Cn1cnc2ccccc2c1=O)Nc1cccc(-c2nnc3n2CCCCC3)c1,0.387
3,C/C(=C1\SC(N2CCOCC2)=NC1=O)c1ccccc1,-12.5
4,CCOc1ccccc1CN1CCN(Cc2cc3ccccc3[nH]2)CC1CCO (stereo not shown),-59.3
5,Cc1ccc(CNc2nc(C)nc3sc4c(c23)CCC4)cc1,-4.22
6,Cc1ccc(C2=NN(CCC(=O)NCc3ccc4c(c3)OCO4)C(=O)CC2)cc1,-69.7
7,CCOC(=O)C(=CNc1cc(C)ccc1-n1cccc1)C(=O)OCC,2.05
8,COC(=O)c1cccc(NC(=O)C23CC4CC(C2)CC(n2cncn2)(C4)C3)c1,-25.4
9,N#Cc1c(N)n[nH]c1Cc1cccc2ccccc12,12.3
10,COc1ccccc1NC(=O)C1=C(C)Nc2nnnn2C1c1cc(Br)ccc1OC (stereo not shown),-0.22
11,O=C(CCn1cccn1)N1CCCC(N2CCN(c3cccc(C(F)(F)F)c3)CC2)C1 (stereo not shown),-53.6
12,COc1ccc(-c2nc(CN3CCN(Cc4cccc(F)c4)CC3)c(C)o2)cc1,-46.6
13,Nc1nonc1-n1nnc(C(=O)N/N=C/c2cccc(Cl)c2)c1-c1cccs1,3.81
14,Cc1ccc(C)c(S(=O)(=O)NCC(c2ccco2)N2CCc3ccccc3C2)c1 (stereo not shown),-9.3
15,COc1ccc(Cl)cc1NC(=O)CN(C)C(=O)c1cn(-c2ccccc2)nc1-c1cccnc1,-59.9
16,COc1ccc(CCNC(=S)N(C)C)cc1OC,32.8
17,COc1cc(OC)cc(-c2nnc(SCc3c(F)cccc3Cl)o2)c1,0.324
18,Cc1ccc(NC(=S)N2CCC(NC(=O)c3cccc(F)c3)CC2)cc1,-24.9
19,O=[N+]([O-])c1ccc(NC2CCN(Cc3ccccc3)CC2)c2ccncc12,6.01
20,CC1CCCCN1CC(O)COc1ccc(OCC(O)CN2CCCCC2C)cc1 (stereo not shown),16.4
21,CC(C)NC(=O)[C@H](CSCc1ccccc1)N1Cc2ccccc2C1=O,-40
22,Cc1ccc(NC(=O)COC(=O)Cc2c[nH]c3ccccc23)cc1C,-7.15

# Source: publication PMC4336329 (PLoS ONE, 2015)
